Measured values as given in PubChem BioAssay (NCATS).
“And” between values parts separate entries of the source, which are not always exact repeats. Equal values may be shown once. Results filed as inconclusive are left out. The source made the active and inactive calls. Calls follow the shape of the dose curve; as a rule, active = well fitted curve in the direction sought with a large enough effect; inconclusive = small, poorly fitted or top-dose-only effect, or another doubt; inactive = no such curve, though single readings can be large; an effect the other way counts as inactive or inconclusive.

Legend:
TAB165 = experiment: qHTS profiling for inhibitors of Plasmodium falciparum proliferation (AID 504749); also: nearly all actives have a fitted effect of over 60% in size; conditions: P. falciparum in erythrocytes, SYBR Green DNA, 72 h; series mostly up to 28.7 µM
Outline: (§1)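 P. falciparum-infected erythrocytes (0.3% parasitemia, 2.5% hematocrit) incubated with compound 72 h at 37 C, 5% CO2. Parasite DNA detected by SYBR Green after lysis, overnight at room temperature; normalised to 0.29 uM artemisinin and DMSO.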

W2 = experiment: as above; conditions: P. falciparum in erythrocytes, SYBR Green DNA, 72 h; series mostly up to 28.7 µM
Outline: as §1

CRL-7250 = normal cell line; experiment: Cytotoxic Profiling of Annotated Libraries Using Quantitative High-Throughput Screening (AID 1296008); conditions: Five cell lines viability, CellTiter-Glo ATP luminescence, 48-72 h; max response: hits give low values; also: nearly all actives have a fitted effect of over 60% in size; as to max response: % is scaled to controls: 0 for no effect and ±100 for the full control effect
Outline: (§2)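 Cells exposed to compounds for 48 or 72 hr at 37 degrees Celsius. Viability read as ATP-coupled luminescence with CellTiter-Glo after 10 min at room temperature.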

HEK293 = experiment: as above; conditions: Five cell lines viability, CellTiter-Glo ATP luminescence, 48-72 h; max response: hits give low values
Outline: as §2

HaCat [1] = experiment: as above; conditions: Five cell lines viability, CellTiter-Glo ATP luminescence, 48-72 h; max response: hits give low values
Outline: as §2

KB-3-1 = experiment: as above; conditions: Five cell lines viability, CellTiter-Glo ATP luminescence, 48-72 h; max response: hits give low values
Outline: as §2

NIH3T3 [2] = experiment: as above; conditions: Five cell lines viability, CellTiter-Glo ATP luminescence, 48-72 h; max response: hits give low values
Outline: as §2

MCC-13 = experiment: qHTS assay to identify novel small-molecules to repurpose for Merkel cell carcinoma treatment (AID 1296009); conditions: MCC and control cell lines, CellTiter-Glo viability, 72 h; series mostly up to 46 µM; also: nearly all actives have a fitted effect of over 60% in size
Outline: (§3)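 Cells were treated for 72 hr at 37 degree celsius with compounds in 8- or 11-point dose response. Viability was read by CellTiter-Glo luminescence, normalized to no-cell (cytotoxicity) and DMSO controls.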

MCC-26 = experiment: as above; conditions: MCC and control cell lines, CellTiter-Glo viability, 72 h; series mostly up to 46 µM
Outline: as §3

MKL-1 = experiment: as above; conditions: MCC and control cell lines, CellTiter-Glo viability, 72 h; series mostly up to 46 µM
Outline: as §3

MKL-2 = experiment: as above; conditions: MCC and control cell lines, CellTiter-Glo viability, 72 h; series mostly up to 46 µM
Outline: as §3

UISO = experiment: as above; conditions: MCC and control cell lines, CellTiter-Glo viability, 72 h; series mostly up to 46 µM
Outline: as §3

WaGa = experiment: as above; conditions: MCC and control cell lines, CellTiter-Glo viability, 72 h; series mostly up to 46 µM
Outline: as §3

C33A = experiment: Primary qHTS to identify gynecologic anti-cancer compounds using libraries of approved drugs and bioactive compounds (AID 1345084); conditions: Gynecologic cancer cell panel viability, ATPlite luminescence, 48 h; series mostly up to 57.5 µM; also: nearly all actives have a fitted effect of over 55% in size
Outline: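 Five-concentration response, 48 h; readout is ATP-driven luciferase luminescence.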

HEK293T = experiment: qHTS assay to identify novel small-molecules to repurpose for Merkel cell carcinoma treatment (AID 1296009); conditions: MCC and control cell lines, CellTiter-Glo viability, 72 h; at 44.8 µM (top of the series) unless noted; also: nearly all actives have a fitted effect of over 60% in size
Outline: as §3

HACAT [3] = experiment: as above; conditions: MCC and control cell lines, CellTiter-Glo viability, 72 h; at 44.8 µM (top of the series) unless noted
Outline: as §3

SC27B = experiment: qHTS profiling for inhibitors of Plasmodium falciparum proliferation (AID 504749); also: nearly all actives have a fitted effect of over 60% in size; conditions: P. falciparum in erythrocytes, SYBR Green DNA, 72 h; series mostly up to 28.7 µM
Outline: as §1

TAB109 = experiment: as above; conditions: P. falciparum in erythrocytes, SYBR Green DNA, 72 h; series mostly up to 28.7 µM
Outline: as §1

TAB113 = experiment: as above; conditions: P. falciparum in erythrocytes, SYBR Green DNA, 72 h; series mostly up to 28.7 µM
Outline: as §1

NIH3T3 [4] = experiment: qHTS assay to identify novel small-molecules to repurpose for Merkel cell carcinoma treatment (AID 1296009); conditions: MCC and control cell lines, CellTiter-Glo viability, 72 h; at 44.8 µM (top of the series) unless noted; also: nearly all actives have a fitted effect of over 60% in size
Outline: as §3
Potency is read from the fitted curve at half-maximal effect.

Cc1cc(C2CCCCC2)n(O)c(=O)c1
active: Potency (TAB165) 3.16 µM | Potency (W2) 3.61 µM | Potency (CRL-7250) 3.35 µM and 2.96 µM | Potency (HEK293) 5.9 µM | Potency (HaCat [1]) 23.7 µM and 20.9 µM | Potency (NIH3T3 [2]) 3.76 µM and 14.8 µM | Potency (MCC-13) 10.6 µM | Potency (MCC-26) 15 µM | Potency (MKL-1) 2.11 µM and 10.5 µM | Potency (MKL-2) 1.88 µM and 11.8 µM | Potency (UISO) 2.66 µM and 13.2 µM | Potency (WaGa) 1.88 µM and 11.8 µM | Potency (C33A) 15.8 µM
inactive: max response (KB-3-1) -16.3%

CC1(C)C(=O)N(CCN2CCC(C(=O)c3ccc(F)cc3)CC2)c2ccccc21
inactive: max response (CRL-7250) 0.499% | outcome (HEK293) | max response (HaCat [1]) -16.9% | max response (KB-3-1) 2.39% | max response (NIH3T3 [2]) -5.82% | outcome (HEK293T) | Potency (MCC-13) | Potency (MCC-26) | Potency (MKL-1) | Potency (MKL-2) | Potency (UISO) | Potency (WaGa)

Cc1cccc(-c2[nH]ncc2-c2ccc3ncccc3n2)n1
inactive: max response (CRL-7250) -2.02% | max response (HEK293) -26.8% | outcome (HaCat [1]) | max response (KB-3-1) -11.3% | max response (NIH3T3 [2]) -18.1% | outcome (HACAT [3]) | Potency (MCC-13) | Potency (MCC-26) | Potency (MKL-1) | Potency (MKL-2) | Potency (UISO)

N=C(N=C(N)N)N1CCOCC1
inactive: Potency (SC27B) | Potency (TAB109) | Potency (TAB113) | Potency (W2) | max response (CRL-7250) -16.7% and 0.819% | max response (HEK293) -13.7% and 0.579% | outcome (HaCat [1]) | max response (KB-3-1) -9.57% and 4.72% | max response (NIH3T3 [2]) -0.0574% and 2.52% | outcome (HACAT [3]) | Potency (MCC-13) | Potency (MKL-1) | Potency (MKL-2) | Potency (UISO) | Potency (WaGa) | Potency (C33A)

O=C(CS(=O)Cc1ccco1)NCC=CCOc1cc(CN2CCCCC2)ccn1 (stereo not drawn)
inactive: Potency (SC27B) | Potency (TAB113) | Potency (TAB165) | Potency (W2) | outcome (CRL-7250) | max response (HEK293) -11.3% | max response (HaCat [1]) 0.787% | max response (KB-3-1) 2.68% | outcome (NIH3T3 [2]) | Potency (MCC-13) | Potency (MCC-26) | Potency (MKL-1) | Potency (MKL-2) | outcome (NIH3T3 [4]) | Potency (UISO) | Potency (WaGa)

Nc1cccc2c1CN(C1CCC(=O)NC1=O)C2=O (stereo not drawn)
inactive: Potency (SC27B) | Potency (TAB109) | Potency (TAB113) | Potency (TAB165) | Potency (W2) | max response (CRL-7250) -16.9% and -19.4% | max response (HEK293) 2.44% and -8.05% | max response (HaCat [1]) -19.3% and -22.9% | max response (KB-3-1) 2.15% and 5.39% | max response (NIH3T3 [2]) 1.1% and -1.07% | Potency (MCC-13) | Potency (MCC-26) | Potency (MKL-1) | Potency (MKL-2) | Potency (UISO) | Potency (C33A)

O=C1c2c(O)cc(O)cc2OC(c2ccc(O)c(O)c2)C1O (stereo not drawn)
inactive: max response (CRL-7250) -1.4% | max response (HEK293) -0.947% | max response (HaCat [1]) 2.31% | outcome (KB-3-1) | max response (NIH3T3 [2]) -9.07% | Potency (MCC-13) | Potency (MCC-26) | Potency (MKL-1) | Potency (MKL-2) | Potency (UISO) | Potency (WaGa)

CC(C)(S)[C@@H](N)C(=O)O
inactive: Potency (SC27B) | Potency (TAB109) | Potency (TAB113) | Potency (TAB165) | Potency (W2) | max response (CRL-7250) 1.05% | max response (HEK293) 2.4% | outcome (HaCat [1]) | max response (KB-3-1) 2.35% and 8.6% | outcome (NIH3T3 [2]) | outcome (HACAT [3]) | Potency (MCC-13) | Potency (MCC-26) | Potency (MKL-1) | Potency (MKL-2) | outcome (NIH3T3 [4]) | Potency (UISO) | Potency (WaGa)

O=C(O)c1cn(-c2ccc(F)cc2)c2cc(N3CCNCC3)c(F)cc2c1=O
active: Potency (W2) 10.7 µM
inactive: Potency (SC27B) | Potency (TAB113) | max response (CRL-7250) 3.53% and 1.39% | max response (HEK293) -4.73% | max response (HaCat [1]) -14.9% | max response (KB-3-1) 14.5% and 6.97% | max response (NIH3T3 [2]) -0.0226% and -6.36% | Potency (MCC-13) | Potency (MCC-26) | Potency (MKL-1) | Potency (MKL-2) | Potency (UISO) | Potency (WaGa) | Potency (C33A)

CCCCCCCCCCCCCCCCCCCCCCO
inactive: Potency (SC27B) | Potency (TAB109) | Potency (TAB113) | Potency (TAB165) | Potency (W2) | outcome (CRL-7250) | max response (HEK293) 1.6% | max response (HaCat [1]) 4.38% | max response (KB-3-1) -15.7% and 8.97% | outcome (NIH3T3 [2]) | Potency (MCC-13) | Potency (MCC-26) | Potency (MKL-1) | Potency (MKL-2) | outcome (NIH3T3 [4]) | Potency (UISO) | Potency (WaGa)

NS(=O)(=O)c1cc(C(=O)O)c(NCc2ccco2)cc1Cl
inactive: max response (CRL-7250) -5.7% and -6.17% | max response (HEK293) 1.46% and -13.3% | max response (HaCat [1]) -0.435% and 2.7% | max response (KB-3-1) -9.49% and -2.22% | max response (NIH3T3 [2]) -5.6% and -3.32% | Potency (MCC-13) | Potency (MCC-26) | Potency (MKL-1) | Potency (MKL-2) | Potency (UISO) | Potency (WaGa) | Potency (C33A)
